Results from PubChem BioAssay AID1508622 (National Center for Advancing Translational Sciences (NCATS), 2021).
Calls of active or inactive are those of the source. Calls come from the whole dose curve; as a rule, active = well fitted activation curve with a large enough effect; inconclusive = small, poorly fitted or top-dose-only effect; inactive = no such curve, though single readings can be large or run the other way.

assay: Confirmatory qHTS for Identification of Small Molecule Activators of Huntingtin-Antisense Promoter Activity; conditions: HEK293 HTT-AS promoter firefly luciferase reporter, 24 h; series mostly up to 57.5 µM
Summary of the method: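 Plated reporter HEK293 cells (24 h) received library compounds at up to 57.5 uM final or 50 uM PTC124, incubated 24 h at 37C; firefly luciferase luminescence was then recorded with Dual-Glo reagent.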

Potency, inactive:
Cc1ccc2nc(SCc3nc(-c4ccccc4C)no3)[nH]c2c1
CCc1cccc(-n2nnc(S(=O)(=O)c3ccc(OC)cc3)c2C)c1
COc1cc(OC)cc(C(=O)Oc2c(Sc3ccccc3)c(C)nn2C(C)(C)C)c1
COC(=O)[C@]12CCC(C)(C)C[C@@H]1[C@@H]1C(=O)C=C3[C@@]4(C)C=C(C#N)C(=O)C(C)(C)[C@@H]4CC[C@@]3(C)[C@]1(C)CC2
FC(F)(F)c1cccc(N2CCN(c3nc4ccccc4n4cnnc34)CC2)c1
Cc1ccc(CN2CCSc3ccc(C(=O)NCC(C)c4ccccc4)cc32)cc1 (centres undefined)
CC(C)(C)OC(=O)N1CCC(c2c(C(=O)N3CCC(c4ccccc4)C3)cnn2-c2ccc(Cl)cc2)CC1 (centres undefined)
Cc1ccc(Cl)cc1N1CCN(C(=O)c2cccn2-c2nnc(N3CCCCC3)s2)CC1
Cc1cccc(N2CCN(C(=O)C3CCN(S(=O)(=O)c4c(C)noc4C)CC3)CC2)c1C
CC(C)C(=O)N1c2ncnn2C2(CCCCC2)[C@@H]2CCCC[C@@H]21
COc1ccc(-n2c(-c3ccco3)nc3c(cnn3-c3ccc(Cl)cc3)c2=O)cc1
O=S(=O)(Nc1ccc(F)c(C(F)(F)F)c1)c1ccc(N2CCCCS2(=O)=O)cc1
CCOC(=O)C1=C(CN2CCN(c3ccc(OC)cc3)CC2)NC(=O)NC1c1ccc(OC)cc1 (centres undefined)
CCN(c1ccccc1)S(=O)(=O)c1cc(C(=O)Nc2ccc(Br)cc2)ccc1F
O=S(=O)(c1ccc(-c2csc(=Nc3ccc(OC(F)(F)Cl)cc3)n2CCCO)cc1)N1CCCC1
CCc1ccc(NS(=O)(=O)c2c(C)nc3sc(CC)nn3c2=O)cc1
O=C(NCc1ccc(F)cc1)C1CCN(C(=O)c2ccc(-n3ccc4ccccc43)s2)CC1
COc1ccc(N(Cc2ccccc2)C(=O)c2nc(SC)ncc2Cl)cc1
CC(C)(C)C(=O)NCCc1nc2ccccc2n1CCCCOc1ccccc1
COc1ccc(NC(=O)CSc2nc(-c3ccco3)cc(C(F)(F)F)n2)cc1OC
O=C1CCCc2cc(S(=O)(=O)NCC3CCC(C(=O)Nc4ccccc4F)CC3)ccc2N1 (centres undefined)
Cc1cc(Cl)ccc1OCC(=O)N1CCC(c2nc3ccccc3s2)CC1
COc1ccccc1C1C=C(c2ccc(F)cc2)Nc2nc(-c3ccc(Cl)cc3)nn21 (centres undefined)
CCOC(=O)C1=C(CN2CCN(c3ccc(C)cc3C)CC2)NC(=O)NC1c1ccc(OC)cc1 (centres undefined)
